Here are results for 40 molecules from PubChem BioAssay (EPA / NIEHS).

Molecules are shown by their SMILES. Several values for one entry are separate records, joined by “and”; a condition that tells them apart may be missing. Equal values may be shown once. Activity calls are given as the source filed them. How the source made its calls: active means hit-call score of the fitted dose curve at least 0.9, where 1 is the maximum; inactive means score below 0.9.

This experiment can be described thus: BSK_BE3C_SRB: Viability Assessment in the BioMAP Diversity Plus: BE3C Assay (AID 2283028).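 On AC50: fitted both ways so AC50 may mark signal gain or loss versus DMSO.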 The settings on record: primary human bronchial epithelial cells. The protocol:
BSK_BE3C is a cell-based, multiplexed-readout assay that uses bronchial epithelial cell, a human lung primary cell, with measurements taken at 24 hours after chemical dosing in a 96-well plate.BSK_BE3C_SRB is an assay component measured in the BSK_BE3C assay. It measures 0.1% sulforhodamine related to cell death using Sulforhodamine staining technology.Data from the assay component BSK_BE3C_SRB was analyzed into 1 assay endpoint. This assay endpoint, BSK_BE3C_SRB, was analyzed with bidirectional fitting relative to DMSO as the negative control and baseline of activity. Using a type of viability reporter, gain or loss-of-signal activity can be used to understand changes in the signaling. Furthermore, this assay endpoint can be referred to as a primary readout, because this assay has produced multiple assay endpoints where this one serves a signaling function. To generalize the intended target to other relatable targets, this assay endpoint is annotated to the cell morphology intended target family, where the subfamily is cell conformation.
The levels of cell surface (or secreted, indicated by the prefix "s") biomarker endpoints were measured by ELISA. Overt cytotoxicity to cells in confluent adherent cultures (all systems other than the BT system) was assessed by measuring total protein levels using sulforhodamine B (SRB) staining in parallel cultures at the time of biomarker measurements, indicated as SRB endpoints. For proliferation assays for adherent cell types, individual cell types are cultured at sub-confluence and relative cell numbers quantified by SRB staining at time points optimized for each system (48 h: 3C and CASM3C systems; 72 h: BT and HDF3CGF systems; 96 h: SAg system). SRB was performed by staining cells with 0.1% SRB after fixation with 10% TCA and reading wells at 560 nm.Viability and proliferation of PBMC (T cells) was quantified by Alamar Blue reduction for the SAg and BT systems. For PBMC viability (referred to as PBMC Cytotoxicity within the assay endpoint names), cells were plated (75,000/well in a 96-well plate) and then chemical samples added for 1 h before addition of activators, SEB and TSST-1 (20 ng/mL final concentration each). Cells were incubated for 90 h. Then, Alamar Blue (20 uL/well) (Invitrogen, Cat DAL1100) was added for 6 h, and the plates were read with a fluorescence microplate reader at 546/580 nm (excitation/emission). For PBMC proliferation, cells were plated and activated as above but incubated for only 16 h prior to addition of Alamar Blue. Plates were read after 6 h.
Take `OCC(F)(F)C(F)(F)C(F)(F)CO`: the outcome was inactive.

Take `NCC(F)(F)C(F)(F)C(F)(F)C(F)(F)C(F)(F)C(F)(F)F`: the result was inactive.

A word on the AC50: it is the concentration at which the activity in the assay is half-maximal. As for `Cc1cc(O)c(C(C)(C)C)cc1C(C)(C)C`, the AC50 is 5.9 µM (active).

Take `CN(C(=O)C(F)(F)C(F)(F)C(F)(F)F)[Si](C)(C)C`: the result was inactive.

`O=C(Cl)C(F)(F)C(F)(F)C(F)(F)C(F)(F)C(F)(F)C(F)(F)C(F)(F)F`: the result was inactive.

For `NCC(F)(F)C(F)(F)C(F)(F)C(F)(F)C(F)(F)C(F)(F)C(F)(F)C(F)(F)F`, the outcome was inactive.

Consider `FC(F)(F)C(F)(F)C(F)(F)CC1CO1` (stereo not given), for which the outcome was inactive.

`O=C(c1ccccc1)c1ccc(O)cc1O`: the result was inactive.

Regarding `O=C(O)C(F)(F)C(F)(F)C(F)(F)OC(F)(F)F`, the result was inactive.

Turning to `O=S(=O)(Cl)C(F)(F)C(F)(F)C(F)(F)C(F)(F)C(F)(F)C(F)(F)C(F)(F)C(F)(F)F`, the AC50 is 43.9 µM (active) and 30.7 µM (active).

As for `NS(=O)(=O)C(F)(F)C(F)(F)C(F)(F)C(F)(F)C(F)(F)C(F)(F)F`, the outcome was inactive.

Consider `COC(F)(C(F)F)C(F)(F)F` (stereo not given), for which the result was inactive.

Turning to `Cc1ccc(O)c(-n2nc3ccccc3n2)c1`, the outcome was inactive.

As to `O=S(=O)(O)CCC(F)(F)C(F)(F)C(F)(F)C(F)(F)C(F)(F)C(F)(F)C(F)(F)C(F)(F)F`, the outcome was inactive.

On to `CCOC(=O)CC(=O)C(F)(F)C(F)(F)F`, for which the outcome was inactive.

Consider `Cc1ccc(S(=O)(=O)C(I)I)cc1`, for which the AC50 is 5.15 µM (active).

As for `CO[Si](C)(CCC(F)(F)C(F)(F)C(F)(F)C(F)(F)C(F)(F)C(F)(F)F)OC`, the outcome was inactive.

Turning to `Brc1nc2ccccc2s1`, the outcome was inactive.

In the case of `O=C(O)CCC(F)(F)C(F)(F)C(F)(F)F`, the outcome was inactive.

`C=CC(=O)OCC(F)(F)C(F)(F)C(F)(F)C(F)(F)C(F)(F)C(F)(F)C(F)(F)C(F)F`: the result was inactive.

On to `O=C(O)C(F)(F)C(F)(F)C(F)(F)C(=O)O`, for which the result was inactive.

Regarding `C[Si](Cl)(Cl)CCC(F)(F)C(F)(F)C(F)(F)C(F)(F)C(F)(F)C(F)(F)F`, the outcome was inactive.

As to `NC(=O)C(F)(F)C(F)(F)C(F)(F)C(F)(F)C(F)(F)C(F)(F)C(F)(F)F`, the result was inactive.

With `O=C1C=CC(=O)N1c1ccc(Cc2ccc(N3C(=O)C=CC3=O)cc2)cc1`, the AC50 was 3.04 µM (active).

Take `OCCCC(F)(F)C(F)(F)C(F)(F)C(F)(F)C(F)(F)C(F)(F)C(F)(F)C(F)(F)F`: the AC50 is 51.9 µM (active) and 48.7 µM (active).

For `CCN(CCO)S(=O)(=O)C(F)(F)C(F)(F)C(F)(F)C(F)(F)C(F)(F)C(F)(F)C(F)(F)C(F)(F)F`, the concentration at half-maximal activity (AC50) is 44.5 µM (active) and 37.2 µM (active).

Turning to `OCC(F)(F)C(F)(F)C(F)(F)C(F)(F)C(F)(F)C(F)(F)C(F)(F)C(F)(F)CO`, the outcome was inactive.

As to `CCN(CC)c1ccc2c(c1)Oc1cc(N(CC)CC)ccc1C21OC(=O)c2ccccc21`, the outcome was inactive.

As for `CC(C)(C)c1cc(CCC(=O)NCCCCCCNC(=O)CCc2cc(C(C)(C)C)c(O)c(C(C)(C)C)c2)cc(C(C)(C)C)c1O`, the result was inactive.

For the molecule `O=C(O)C(F)(F)C(F)(F)C(F)(F)C(F)(F)C(F)(F)C(F)(F)C(F)F`, the outcome was inactive.

Turning to `NC(=O)C(F)(F)C(F)(F)C(F)(F)C(F)F`, the result was inactive.

As to `Nc1cc([N+](=O)[O-])cc(Cl)c1O`, the outcome was inactive.

Consider `OCCCCC(F)(F)C(F)(F)C(F)(F)C(F)(F)F`, for which the outcome was inactive.

With `OCC(O)CC(F)(F)C(F)(F)C(F)(F)C(F)(F)C(F)(F)C(F)(F)C(F)(F)C(F)(F)F` (stereo not given), the outcome was inactive.

Turning to `O=C(O)C(F)(F)C(F)(F)C(F)(F)OC(F)(C(F)(F)F)C(F)(F)F`, the outcome was inactive.

Regarding `NC(O)(C(F)(F)F)C(F)(F)F`, the outcome was inactive.

As to `C=CC(=O)OCCC(F)(F)C(F)(F)C(F)(F)C(F)(F)F`, the result was inactive.

For the molecule `C[C@]12CC[C@H]3C(=CCc4cc(O)ccc43)[C@@H]1CCC2=O`, the result was inactive.

With `CNS(=O)(=O)C(F)(F)C(F)(F)C(F)(F)C(F)(F)C(F)(F)C(F)(F)C(F)(F)C(F)(F)F`, the result was inactive.

Take `O=S(=O)(OCC(F)(F)F)C(F)(F)C(F)(F)C(F)(F)C(F)(F)F`: the outcome was inactive.
